Test results as given in PubChem BioAssay AID624172 (National Center for Advancing Translational Sciences (NCATS), 2012).
In all, about 380,000 compounds went through this assay and about 25 (0.007%) were called active. Only a sample is shown. Unmarked numbers belong to inactive results. Calls follow the shape of the dose curve; as a rule, active = well fitted activation curve with a large enough effect; inconclusive = small, poorly fitted or top-dose-only effect; inactive = no such curve, though single readings can be large or run the other way. Square brackets hold non-standard residues; d marks the D form. Side chains are listed from the residue outwards. Peptide text beside a SMILES is read from it. * marks the point of attachment. X1 = CCC(C)C(N)C1=NC(C(=O)*)CS1; Orn = NCCC[CH](N)C(=O)O

Target: Glucagon-like peptide 1 receptor (Homo sapiens) (UniProt P43220)
Sequence (P43220 whole entry, looked up): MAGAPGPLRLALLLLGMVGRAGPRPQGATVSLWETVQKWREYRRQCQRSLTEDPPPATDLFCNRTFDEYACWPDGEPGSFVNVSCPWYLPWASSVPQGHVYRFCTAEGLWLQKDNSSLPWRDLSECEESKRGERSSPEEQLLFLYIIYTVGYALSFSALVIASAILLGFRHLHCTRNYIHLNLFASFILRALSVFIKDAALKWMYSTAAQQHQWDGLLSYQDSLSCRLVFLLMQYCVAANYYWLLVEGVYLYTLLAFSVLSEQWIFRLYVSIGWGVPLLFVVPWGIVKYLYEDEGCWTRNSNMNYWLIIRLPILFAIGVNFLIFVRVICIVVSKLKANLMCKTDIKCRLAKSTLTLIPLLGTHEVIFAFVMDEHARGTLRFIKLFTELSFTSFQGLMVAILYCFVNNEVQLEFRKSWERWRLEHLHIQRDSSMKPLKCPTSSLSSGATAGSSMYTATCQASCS
Assay: qHTS of GLP-1 Receptor Agonists; also: % of control where 0% means no effect
Conditions: HEK293 GLP-1R CRE-luciferase, luminescence, 4-6 h, cells express a hypersensitive GLP-1R form; series mostly up to 45.6 µM; activation: at the top concentration
Description: The overall goal of this project was to develop a novel assay for discovering small molecule ligands for class B1 G protein-coupled receptors (GPCRs). Very few agonists (or inverse agonists) with generally weak activity for this entire group of physiologically important receptors are known to date. To establish proof-of-principle that this critical bottleneck can be overcome with a suitable screening approach, our studies focused on the class B1 receptor for glucagon-like peptide-1 (GLP-1R), a potential therapeutic target for diabetes and neurodegenerative disease.
The assay was developed in a "mix and measure" format using a cell-based functional readout. Toward this goal, stably transfected HEK293 cell clones were established that co-express (i) a cAMP-responsive luciferase reporter gene, and (ii) GLP-1Rs that upon ligand interaction either stimulate (agonists) or inhibit (inverse agonists) luciferase activity. In different cell lines to be used for screening, expressed GLP-1Rs are specifically optimized for high sensitivity detection of either weak agonists (hypersensitive receptor) or inverse agonists (constitutively active receptor mutant). In addition, control cell lines were developed that express either the cAMP-responsive reporter gene without recombinant GLP-1Rs (enabling initial exclusion of GLP-1R independent effects of candidate probes), or the reporter gene together with wild type GLP-1Rs (for confirmation of probe activity at this receptor), or the reporter gene in combination with the constitutively active orphan receptor GPR119 (enabling initial exclusion of GLP-1R independent inhibitory effects of candidate inverse agonists).
To that end, this assay was optimized for 1536-well format and screened against the MLSMR.
NIH Molecular Libraries Probe Production Network [MLPCN]
NIH Chemical Genomics Center [NCGC]
PI Name: Martin Beinborn, Tufts Medical Center
In a white solid 1536-well plate, 6 uL of cells are dispensed in DMEM without phenol red, 10% Nu serum, and 1% pen-strep medium. The plates are then incubated for 12 hours at 37 deg C at 5% CO2 before 23 nL of compounds are added. After a 4-6 hr incubation at37 deg C and 5% CO2, 3 uL of detection reagent are added and after a 12 min incubation at RT, a luminescent read is obtained on the ViewLux.

SMILES | activation
COc1cccc(CNC(=O)c2ccc3c(Cl)c4c(nc3c2)CCCC4)c1 | -2.18%
COc1cccc(C(=O)NC2(C(F)(F)F)C(=O)Nc3c2c(=O)[nH]c(=O)n3-c2ccc(C)cc2)c1 (configuration not stated) | -1.9%
Cc1ccc(C)c(N2CCN(C(=O)CN3C(=O)COc4ccc(S(=O)(=O)N5CCCCCC5)cc43)CC2)c1 | 0.958%
CCn1cc(C(=O)N(C)Cc2ccccc2)c(=O)c2cc(S(=O)(=O)N3CCCCCC3)ccc21 | 1.72%
Cc1cccc(Cc2c(C)nc3nc(SCc4ccccc4Cl)nn3c2C)c1 | -0.0641%
Oc1ccccc1-c1nc2ccc(Cl)cn2c1Nc1ccc2c(c1)OCCO2 | 0.836%
COc1cc(C(=O)Nc2ccc(OCc3cc(=O)n4cc(C)sc4n3)cc2)cc(OC)c1OC | 0.983%
COc1ccc(NC(=O)C2CCCN(S(=O)(=O)c3cccc4nonc34)C2)cc1Cl (configuration not stated) | 1.17%
CCC(C)[C@@H](N)C(=O)O (some centres not stated) | -4.44%
CCCc1c2oc(C(=O)O)cc(=O)c2cc2c(=O)cc(C(=O)O)n(CC)c12 | 2.28%
CCCCCCCCCCCCCCCCO | 7.22%
O=S(O)CNc1ccc(S(=O)(=O)c2ccc(NCS(=O)O)cc2)cc1 | -1.51%
CCCN(CC)[C@@H](CC)C(=O)Nc1c(C)cccc1C | 12.7%
CN1CC(O)c2cc(N=NC(N)=O)c(O)cc21 (configuration not stated) | 4.42%
O=C(Cn1nc(C(F)(F)F)c2c1CCCC2)Nc1ccc(Cl)cc1 | -5.59%
CCOc1ccc(OCC)c(NC(=O)CN(c2ccc(C)cc2)S(=O)(=O)c2c(C)n[nH]c2C)c1 | -3.92%
CCOC(=O)c1ccc(NC2=CC(c3ccc(OCC)cc3)N(c3ccc(C(=O)OCC)cc3)C2=O)cc1 (configuration not stated) | 6.97%
CN(Cc1ccccc1)c1ncnc2onc(-c3ccc(F)cc3)c12 | 19.7%
O=C(Nc1ccc(O)cc1)c1ccccc1O | -6.64%

SMILES | activation
O=P(O)(O)OC[C@H](O)CO | 3.23%
COc1cccc(NC(=O)C2CCN(c3cc(C)nc4c(-c5ccc(Cl)cc5)c(C)nn34)CC2)c1 | 1.15%
COC(=O)CC1Oc2ccccc2-n2cc(-c3ccccc3)nc21 (configuration not stated) | 1.91%
CCOC(=O)c1cccc(NS(=O)(=O)c2cn(C)c(C)n2)c1 | 7.08%
CCOc1ccc(N(CC)C(=O)C2CCN(S(=O)(=O)c3cccc4nonc34)CC2)cc1 | 0.873%
COc1ccnc(C[S@@](=O)[C@@H]2Nc3ccc(OC(F)F)cc3N2)c1OC | 7.88%
O=C(Nc1c(-c2ccc(F)cc2)nc2ccccn12)c1cccc(F)c1 | 0.824%
CC1(C)OC2CO[C@]3(COS(N)(=O)=O)OC(C)(C)OC3C2O1 (some centres not stated) | 10.6%
COC(=O)c1scc(-c2ccccc2)c1S(=O)(=O)Nc1ccccc1 | -3.22%
COc1ccc(C)cc1NC(=O)C(=O)NCCc1sc(-c2cccc(C)c2)nc1C | 14.1%
COc1ccc(-c2noc(CCC(=O)N(C)c3ccccc3C)n2)cc1 | -0.858%
C/C=C/C=N/NC(=O)c1ccncc1 | 0.223%
COc1ccc2cc(CNc3ccc(OC)c(OC)c3)c(=O)n(CC(=O)Nc3ccccc3F)c2c1 | -0.472%
COc1cc2[nH]c(C)c(CCN3CCN(c4ccccc4)CC3)c2cc1OC | 1.59%
COC(=O)C1=C(c2ccccc2)c2ccccc2S(=O)(=O)N1CC(=O)Nc1ccccc1C(F)(F)F | -1.05%
COc1cc(C(CC(=O)NCCC(C)C)N2Cc3ccccc3C2=O)cc(OC)c1OC (configuration not stated) | -3.2%
CC1(C)[C@H](O[C@H]2O[C@H](C(=O)O)[C@@H](O)[C@H](O)[C@H]2O[C@@H]2O[C@H](C(=O)O)[C@@H](O)[C@H](O)[C@H]2O)CC[C@@]2(C)[C@H]1CC[C@]1(C)[C@H]2C(=O)C=C2[C@H]3C[C@@](C)(C(=O)O)CC[C@]3(C)CC[C@]21C | -3.71%
CCc1cccc(NC(=O)CSc2nccn2C)c1 | -3.15%
CO[C@H]1C[C@@H](O[C@@H]2[C@@H](C)O[C@@H](O[C@@H]3/C(C)=C/CC4C[C@@H](C[C@]5(C=C[C@@H](C)[C@H](C6CCCCC6)O5)O4)OC(=O)[C@@H]4C=C(C)[C@@H](O)[C@H]5OC/C(=C\C=C\[C@@H]3C)[C@]54O)C[C@H]2OC)O[C@@H](C)[C@@H]1O | -0.686%

SMILES | activation
CCC(C)C(N)C1=NC(C(=O)NC(CC(C)C)C(=O)NC(CCC(=O)O)C(=O)NC(C(=O)NCCCCC2NC(=O)C(CC(N)=O)NC(=O)C(CC(=O)O)NC(=O)C(Cc3cnc[nH]3)NC(=O)C(Cc3ccccc3)NC(=O)C(C(C)CC)NC(=O)C(CCCN)NC2=O)C(C)CC)CS1 (stereo not drawn) (cyclo(DNK([Ile-Glu-Leu-X1])[Orn]IFH); configuration not given here) | -2.39%
COc1ccc(Cl)cc1NC(=O)Cn1c(=O)c2ccccc2n2nncc12 | -0.325%
Cc1ccc(CNC(=O)Cn2c(=O)ccc3cc(S(=O)(=O)N4CCCC4)ccc32)cc1 | -1.49%
CCc1ccccc1NC(=O)Cn1c(=O)n(-c2cccc(C)c2)c(=O)c2c1c1cc(OC)ccc1n2C | -2.18%
CCOc1ccc(NS(=O)(=O)c2ccc(N)cc2)nn1 | 9.6%
Cc1ccc(-c2nnc(SCc3ccccc3C)o2)cc1 | 4.83%
O=C(/C=C/c1cccc(F)c1)NC1CC1 | -0.0663%
CCOC(=O)c1ccccc1NC(=O)CCc1c(C)nc2c(c1C)c(=O)n(C)c(=O)n2C | -0.702%
Cc1cc(C)cc(NC(=O)Cn2c(=O)c3ccccc3n3nncc23)c1 | 0.209%
FCOC(C(F)(F)F)C(F)(F)F | -1.76%
COc1ccccc1N1CCN(c2ncnc3onc(-c4ccc(F)cc4)c23)CC1 | -0.0304%
Cc1ccc(C)c(N2CCN(S(=O)(=O)c3ccc4c(c3)C(C(C)C)C(=O)N4)CC2)c1 (configuration not stated) | 4.77%
NCCCCC(N)C(=O)O (configuration not stated) | -3.9%
Cn1c(=O)nc2n(-c3ccc(Br)cc3)c3cccc(Cl)c3cc-2c1=O | -2.12%
Cc1ccc(-n2nnnc2CNC(=O)c2ccccc2C)cc1C | 0.615%
COc1ccc(NC(=O)Cn2c(=O)n(Cc3ccc(C(=O)NCc4ccccc4Cl)cc3)c(=O)c3ccccc32)cc1 | 2.1%
Cc1cccc(NC(=O)CSc2nc3c([nH]c4ccccc43)c(=O)n2-c2cc(C)cc(C)c2)c1 | 3.1%
CC1(C)OC2CC(=O)OC[C@@]23C1CC(=O)[C@]1(C)C3CC[C@@]2(C)C(c3ccoc3)OC(=O)C3O[C@@]321 (some centres not stated) | -3.73%
Cc1ccc(C(=O)CSc2nc(-c3ccccc3)nc3c2CCCC3)c(C)c1 | -7.64%
